Assay outcomes as filed in PubChem BioAssay.
KDM5B inh: Primary screen for KDM5B Histone Demethylases FDH-coupled qHTS | Lysine-specific demethylase 5B (Homo sapiens), Q9UGL1 | KDM5B demethylase, FDH-coupled NADH fluorescence (FDH is formaldehyde dehydrogenase) | Potency, µM (doses to about 57.7 µM), actives largely listed as inhibitors | 2.6% of 220,000 active; active = well fitted inhibition curve with a large enough effect; also: nearly all actives have a fitted effect of over 70% in size
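KDM5BΔAP (200 nM final) in 50 mM HEPES pH 7.5, 0.01% Tween-20 was preincubated 10 min at RT with compound over a concentration range. Substrate mix (H3K4me3 12.5 µM, α-KG 25 µM, Fe²⁺, ascorbate, NAD⁺, FDH) was added, and NADH fluorescence change over 30 min gave dose-response curves.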
Numbers stand for hits. This excerpt belongs to a sample that is enriched for hits.

Results for Cc1noc(-c2ccc3c(c2)OCO3)c1C(=O)NCCC(c1ccccc1)c1ccccc1 ?
KDM5B inh: 20µM

Results for O=C(Nc1cccc(N2CCCC2=O)c1)c1ccccc1SC1CCS(=O)(=O)C1 (stereo not given) ?
KDM5B inh: inactive

Results for O=C1Nc2ccc(-c3ccc(Cl)cc3)cc2C(=O)N2CCN(C(=O)c3ccccc3)C[C@H]12 ?
KDM5B inh: inactive

Results for COc1ccc(CCNC(=O)c2cccc3c(=O)c(C)c(-c4ccccc4)oc23)cc1OC ?
KDM5B inh: inactive

How did O=C1NC2(CCCN(C(=O)c3ccc4c(c3)OCO4)C2)Oc2ccccc21 (stereo not given) do in these assays?
KDM5B inh: inactive

How did O=C(CNc1ccccc1SC(F)F)N1CCNC1=O do in these assays?
KDM5B inh: inactive

How did COc1ccc(-c2nc(C3CC(=O)N(c4ccc(F)cc4)C3)no2)cc1F (stereo not given) do in these assays?
KDM5B inh: inactive

What do the screens show for `CC(C)C(NS(=O)(=O)Cc1ccc(F)cc1)c1cccs1` (stereo not given)?
KDM5B inh: inactive

How did S=C(NCC(c1ccccc1)c1ccccc1)Nc1ccc(Cl)cc1 do in these assays?
KDM5B inh: inactive

How did Cc1ccc2c(CC(=O)N(Cc3ccc(F)cc3)C3CC3)coc2c1 do in these assays?
KDM5B inh: inactive

What do the screens show for `O=C(NCCSc1ccccc1)c1cc(Cl)c2c(c1)OCCCO2`?
KDM5B inh: inactive

How did O=C1COc2ccc(-c3ccccc3)nc2CN1Cc1ccccc1 do in these assays?
KDM5B inh: inactive

What do the screens show for `CCc1cccc2c(C(CC(=O)NCc3ccco3)c3ccc(C)cc3)c[nH]c12` (stereo not given)?
KDM5B inh: 28µM

Results for O=C(NCCNCc1c[nH]c2ccccc12)c1cccs1 ?
KDM5B inh: inactive

What do the screens show for `c1cncc(-c2ccnc3nc(CCC4CCCC4)nn23)c1`?
KDM5B inh: inactive

What do the screens show for `Cc1cc(C)cc(Nc2nc(C)cc(=O)n2CC(=O)Nc2ccc(Br)cc2)c1`?
KDM5B inh: inactive

How did Cc1ccc2[nH]cc(CCNC(=O)c3ccc(C(F)(F)F)cc3)c2c1 do in these assays?
KDM5B inh: inactive

What do the screens show for `NC(=O)Cc1c[nH]c2ncc(-c3ccc(Cl)cc3)cc12`?
KDM5B inh: 20µM

Results for Fc1ccc(-c2cnc3n[nH]c(-c4ccccc4)c3n2)cc1 ?
KDM5B inh: 32µM

How did CC(CCc1ccccc1)NC(=O)CCn1ccn2nc3c(c2c1=O)CCCC3 (stereo not given) do in these assays?
KDM5B inh: inactive

Results for COc1ccccc1CNC(=O)C1(CCO)CCN(Cc2ccccc2)C1 (stereo not given) ?
KDM5B inh: inactive

How did COc1ccc(NC(=O)Nc2nnc(N3CCCC3)s2)cc1OC do in these assays?
KDM5B inh: inactive

How did COc1ccccc1NC(=O)N1CCOc2ccc(CN3CCc4ccccc4C3)cc2C1 do in these assays?
KDM5B inh: inactive

What do the screens show for `Cc1cc(NC(=O)NCC(c2ccc(C)o2)N2CCOCC2)no1` (stereo not given)?
KDM5B inh: inactive

How did COc1ccc(OC)c(NC(=O)COC(=O)c2cc(C)nc3ccccc23)c1 do in these assays?
KDM5B inh: inactive

Results for CCN1CCN(CCOc2ccc3c(=O)c(-c4ccc(Br)cc4)c(C)oc3c2)CC1 ?
KDM5B inh: inactive

What do the screens show for `CCN(CC1CCOC1)C(=O)c1nn(C(C)C)c(=O)c2ccccc12` (stereo not given)?
KDM5B inh: inactive

How did COCCN1CCCCCC(O)c2cc(C(=O)NC3CCC3)ccc21 (stereo not given) do in these assays?
KDM5B inh: 31.6µM

What do the screens show for `CCNC(=O)N1CCc2c(sc3ncnc(N(C)C)c23)C1`?
KDM5B inh: inactive

What do the screens show for `COC(=O)CNC(=O)COC(=O)c1cc(=O)c2ccccc2o1`?
KDM5B inh: inactive

What do the screens show for `O=C1NCCCCCCN(C(=O)COc2ccccc2)[C@H]2CCC[C@@H]12`?
KDM5B inh: inactive

Results for COCc1cccc(C(=O)NCCC(C)C)c1 ?
KDM5B inh: inactive

Results for Cc1cc(NC(=O)CSc2nc(Nc3ccccc3)c3ccccc3n2)no1 ?
KDM5B inh: inactive

How did O=C(NCc1ccc(N2CCOCC2)cc1)c1cc2c(s1)CN(C1CC1)C2 do in these assays?
KDM5B inh: 11.2µM

Results for CCCn1c(N)c(N2CCOCC2)c(=O)n(CC(=O)NCc2ccc(C)cc2)c1=O ?
KDM5B inh: inactive

What do the screens show for `CC(C)(CNC(=O)C1(c2ccccc2)CCC1)C(N)=O`?
KDM5B inh: inactive

Results for CS(=O)(=O)c1ccc(OC[C@H]2C[C@@H](NC(=O)C3CCOCC3)[C@H](O)[C@@H]2O)cc1 ?
KDM5B inh: 32µM

Results for COc1ccc(-c2csc3ncnc(Nc4cc(OC)c(OC)c(OC)c4)c23)cc1 ?
KDM5B inh: inactive

What do the screens show for `COC(=O)CNC(=O)Cn1ccc2ccc(Cl)cc21`?
KDM5B inh: inactive

How did Cc1cnc(CCNC(=O)C2(c3ccccc3)CC2)n1C1CCCCCC1 do in these assays?
KDM5B inh: inactive

What do the screens show for `CCCCn1nc(C(=O)Nc2nc3c(s2)CCCCC3)c2ccccc2c1=O`?
KDM5B inh: inactive

Results for Cn1ncc2c(C(=O)N3CCCC3)cc(-c3ccc([S+](C)(=O)[O-])cc3)nc21 ?
KDM5B inh: 89.1µM

Results for COCCN1CC(C(=O)NCCOc2ccccc2)CCC1=O (stereo not given) ?
KDM5B inh: inactive

How did COc1ccccc1CCC(=O)N1CCC(Oc2ncccc2C(=O)N(C)C)C1 (stereo not given) do in these assays?
KDM5B inh: inactive

Results for COc1ncccc1-c1ncc2c(n1)OCCN(c1cccc(C(F)(F)F)c1)C2=O ?
KDM5B inh: inactive

How did COC(=O)c1ccc2nc(CO[C@H]3CN(Cc4ccc(Cl)cc4)C[C@H]3F)[nH]c2c1 do in these assays?
KDM5B inh: inactive

What do the screens show for `Cc1oc2c(c(C)cc3o/c(=N/O)c4c(c32)CCCC4)c1C`?
KDM5B inh: inactive

Results for CCc1noc(-c2nc(-c3ccccc3F)no2)n1 ?
KDM5B inh: inactive

How did CCC(C)NC(=O)Cn1nc2n(c1=O)CCCCC2 (stereo not given) do in these assays?
KDM5B inh: inactive

What do the screens show for `CCNC(=O)NC(=O)CSc1nc2ccccc2c(=O)n1-c1ccc(F)cc1F`?
KDM5B inh: inactive

How did Cc1oc(-c2cccc(Cl)c2)nc1CNC(=O)Nc1ccccc1Cl do in these assays?
KDM5B inh: inactive

What do the screens show for `CCCn1nc(C(=O)N(C)Cc2ccc(F)cc2)c2ccccc2c1=O`?
KDM5B inh: inactive

What do the screens show for `O=C(COC(=O)C1CCN(c2ccc(C(F)(F)F)cn2)CC1)Nc1ccc(C(F)(F)F)cc1`?
KDM5B inh: inactive

What do the screens show for `CCOc1ccc(C2NC(=O)N(CC)C3=C2C(=O)OC3)cc1` (stereo not given)?
KDM5B inh: inactive

Results for O=C(NC1CCCC1)c1cc(C2CC2)nc2onc(C3CCNCC3)c12 ?
KDM5B inh: 79µM
